# Experimental data reported in PMC7819943, “Rice protein-binding microarrays: a tool to detect cis-acting elements near promoter regions in rice”.
# The full ranking holds about 39,000 sequences; the median of “fluorescence intensity (a.u.)” is about 4,300, and the highest 2% start at about 39,000. Shown is part of a subset that was picked to be rich in the highest values.
# Molecular target: T1, OsSMF1 (Oryza sativa, UniProt Q6ZLB0 1-436)
# T1 sequence: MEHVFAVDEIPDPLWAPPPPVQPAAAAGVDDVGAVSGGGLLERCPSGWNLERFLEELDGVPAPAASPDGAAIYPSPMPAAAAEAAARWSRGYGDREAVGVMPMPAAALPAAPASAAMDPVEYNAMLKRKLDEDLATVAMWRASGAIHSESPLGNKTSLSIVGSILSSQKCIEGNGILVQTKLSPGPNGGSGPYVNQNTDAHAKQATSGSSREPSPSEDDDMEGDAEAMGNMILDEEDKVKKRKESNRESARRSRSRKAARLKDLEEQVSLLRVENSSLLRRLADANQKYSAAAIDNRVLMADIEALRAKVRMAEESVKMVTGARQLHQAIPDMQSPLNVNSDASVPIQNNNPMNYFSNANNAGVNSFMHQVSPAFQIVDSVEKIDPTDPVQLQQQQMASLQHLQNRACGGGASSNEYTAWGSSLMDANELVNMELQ
# Assay: protein-binding microarray (RPBM); PBS, 2% BSA, 51.3 ng/ul salmon testes DNA, 50 uM zinc acetate, 200 nM TF, 25 C, 1 h; high values mean tight binding
# Details: protein: recombinant; tags: N-terminal polyhistidine and DsRed monomer fusion (pET32a); chain copies: 2; label: CyDye5-dUTP incorporated in the synthesized complementary strand; 3' TTTTT single-stranded linker to array surface; dsDNA, one strand shown
# How it was run: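 Transcription factors, each fused N-terminally to a polyhistidine tag and DsRed, were expressed in E. coli BL21-CodonPlus and purified on Ni–NTA. A custom Agilent array was made double-stranded by primer extension with Cy5-dUTP and blocked with 2% BSA. It was incubated with 200 nM protein in PBS, 2% BSA, salmon testes DNA and 50 µM zinc acetate at 25 °C for 1 h, then washed. The binding signal is per-feature fluorescence intensity (arbitrary units) read on an Axon 4000B scanner.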
row,Sequence,binding signal
1,ACGCATGGATCCACGTGACGTCACGCCACGTCATCCACCACGGAGTCACCTAGTGCAG,60800 fluorescence intensity (a.u.)
2,TCAAAGGGTTTCATAAATTTTATGTATATTTTACAAGATTCGGAGTCACCTAGTGCAG,5540 fluorescence intensity (a.u.)
3,GGGCGGCGACGACGGTCACGGCGGACAAGGGCGGCGGCAACGGAGTCACCTAGTGCAG,3160 fluorescence intensity (a.u.)
4,TCTTGCCTTCTTGCCCTCCACACTGTCCACGTCTCTCCAACGGAGTCACCTAGTGCAG,4650 fluorescence intensity (a.u.)
5,CCATGGCACCTCCTCCTACGCCAGCACCGCTGCCGTGATGCGGAGTCACCTAGTGCAG,4800 fluorescence intensity (a.u.)
6,GCAATCCCACGTTATCCATCACCCCACCGGGGAAGCCCAACGGAGTCACCTAGTGCAG,3310 fluorescence intensity (a.u.)
7,TGTGAGCACGGATCGACGATGAAAACAGACGAAGAACATTCGGAGTCACCTAGTGCAG,27400 fluorescence intensity (a.u.)
8,CCCACCACACACCCGGCCCCACATGTCATCCACCCATCCACGGAGTCACCTAGTGCAG,4500 fluorescence intensity (a.u.)
9,AATGGGGCTATAGGTAATTATGCTTAGAAGTCCGGTTCATCGGAGTCACCTAGTGCAG,5130 fluorescence intensity (a.u.)
10,AAGTAGGCGTAGTTAAATCAAATGAGTGCTGTGCTGTCCACGGAGTCACCTAGTGCAG,3400 fluorescence intensity (a.u.)
11,GCGCGCGCCACCGCACCCGCGACGCCGACGTGTTCATGACCGGAGTCACCTAGTGCAG,5890 fluorescence intensity (a.u.)
12,TGCAGCAGGAGATCGATCGATCGATCGATCCAACCGAATGCGGAGTCACCTAGTGCAG,3260 fluorescence intensity (a.u.)
13,CGTTGGGCTCAAGGGGAGGGATATCTATCTAACAGTAACACGGAGTCACCTAGTGCAG,4110 fluorescence intensity (a.u.)
14,AGTTAATGGAGGAGCCACCGCCACGTAAGTGCCACGTAGGCGGAGTCACCTAGTGCAG,56200 fluorescence intensity (a.u.)
15,GCGGTTTCCTAGTTGACTGACCAAACAATTCATATATATTCGGAGTCACCTAGTGCAG,6140 fluorescence intensity (a.u.)
16,ATTCGGTGGGTTGAGGCAGTGATGTGGTGAGAGGAGAAAGCGGAGTCACCTAGTGCAG,3440 fluorescence intensity (a.u.)
17,GTTTGAATAGGTCTTTCGTCCCACGTGGCATTGACGTGGCCGGAGTCACCTAGTGCAG,45700 fluorescence intensity (a.u.)
18,TCCAGATCAAATCCGACGGCCCAGGATACGCCACGTCACCCGGAGTCACCTAGTGCAG,46700 fluorescence intensity (a.u.)
19,CATATTATAAAATGTTGTGCTAATTATTATCGGTGTATATCGGAGTCACCTAGTGCAG,22300 fluorescence intensity (a.u.)
20,ATTGCTTTATATGGTTATTTAAGTTTATTTTGCATCCCTACGGAGTCACCTAGTGCAG,22600 fluorescence intensity (a.u.)
21,AGAGAGAGAGAGAGAGAGAGAGAGCTCAGGATCGACGAGACGGAGTCACCTAGTGCAG,16900 fluorescence intensity (a.u.)

row,Sequence,binding signal
1,TACTTATCCAGATTCAAAAGATAAAATTTATTATATTATACGGAGTCACCTAGTGCAG,12600 fluorescence intensity (a.u.)
2,CGGTCGGTCCATCGCCCTCCGTCCCCATCCCCACCGTCACCGGAGTCACCTAGTGCAG,41900 fluorescence intensity (a.u.)
3,AACGTGAACTAAACACATGTCGAAATGCAATCAAAATACCCGGAGTCACCTAGTGCAG,42000 fluorescence intensity (a.u.)
4,AGATCGACACGTTAGTCTACACACCTATGCGTGCCTATGCCGGAGTCACCTAGTGCAG,3580 fluorescence intensity (a.u.)
5,CTGTTTCAGCACCACTGAGTTCGCAGCAAATGACACAAGGCGGAGTCACCTAGTGCAG,3340 fluorescence intensity (a.u.)
6,TAAACTTCGGTGGCATGTCATCATCTTCAAACTCATCTTTCGGAGTCACCTAGTGCAG,4670 fluorescence intensity (a.u.)
7,GCCGATTGCAATTTCGTCATCACTGCGGTTAGGATTACACCGGAGTCACCTAGTGCAG,4340 fluorescence intensity (a.u.)
8,CATGGTGATGATGGCGGCGGGCGTCCGTCAGCGCCCGCACCGGAGTCACCTAGTGCAG,5860 fluorescence intensity (a.u.)
9,AAATTTGATCCTCGCACACCAGCTCAGCTACAGATGACATCGGAGTCACCTAGTGCAG,4230 fluorescence intensity (a.u.)
10,CGGGAGAGAAGCCCACGTCACTCCCATAAATGGATGTGGACGGAGTCACCTAGTGCAG,9320 fluorescence intensity (a.u.)
11,ATTATTAAAATATATAAATATTGAATTTAATAAAATAATTCGGAGTCACCTAGTGCAG,26400 fluorescence intensity (a.u.)
12,ATGCTATATAAATGCCACGTTGTGCGAAGACCAAGTCAACCGGAGTCACCTAGTGCAG,3510 fluorescence intensity (a.u.)
13,AAGATCATCACAATTCATCACTCACAACCACATCACATCCCGGAGTCACCTAGTGCAG,3260 fluorescence intensity (a.u.)
14,AAGAAACAACACACGTTAGCATTTCACTGCTATTAAGTTCCGGAGTCACCTAGTGCAG,5010 fluorescence intensity (a.u.)
15,AAACACGCGGCATGGCGTGCCGCGATGCAGTCGGAGATGGCGGAGTCACCTAGTGCAG,48600 fluorescence intensity (a.u.)
16,TATAAAATTTCGCAATAACGACGAAAGTATTAAACGGACACGGAGTCACCTAGTGCAG,56200 fluorescence intensity (a.u.)
17,GAAGTGCCACGTAAGCACCACATCAATGCCACGTCAGATGCGGAGTCACCTAGTGCAG,38800 fluorescence intensity (a.u.)
18,TACATTTCTTTGACAAAACTTTTATAACCAGCTGATGTGGCGGAGTCACCTAGTGCAG,11400 fluorescence intensity (a.u.)
19,GCGGAGGAGGCAAGGAGATCAGGCGGCAGAGGAAAGGGGCCGGAGTCACCTAGTGCAG,3280 fluorescence intensity (a.u.)
20,ATCTTGCCGAAGTTGTTGGTGACGAAGTCGAGGCTGCCGACGGAGTCACCTAGTGCAG,3180 fluorescence intensity (a.u.)
21,CCCGCCGCGCCGCGTCCCGGCCACCGCGCCGCCCGCCGCGCGGAGTCACCTAGTGCAG,4250 fluorescence intensity (a.u.)
